TIM10 inh – growth inhibitors of isogenic TIM10 control yeast, primary screen, counter-screen for tim10-1 yeast inhibitor project, luminescence, uHTS. S. cerevisiae TIM10 strain growth, BacTiter-Glo luminescence, 24 h. inhibition, % at 10 µM. actives 1.4% (n = 330,000);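 active = inhibition of 40% or more at the single tested concentration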;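 also: wild-type TIM10 isogenic control strain grown at permissive 25 °C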
tim23-1 inh – growth inhibitors of tim23-1 mutant yeast, primary screen, luminescence, uHTS | S. cerevisiae tim23-1 growth, BacTiter-Glo luminescence, 24 h | inhibition, % at 20 µM | actives 1.3% (n = 330,000) | AID 463212, 2010;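 active = growth inhibition of the mutant yeast at or above 50%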;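 also: temperature-sensitive mutant grown at 25 °C; plate controls were DMSO-treated mutant yeast for no effect and medium wells lacking yeast for full effect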
PfHsp90 yeast 2 – growth inhibition of PfHsp90-expressing yeast, primary screen, antimalarial PfHsp90 inhibitor project, S. cerevisiae, BacTiter-Glo luminescence, single point, set 2; BacTiter-Glo ATP, 48 h; yeast lacking PDR1 and PDR3 efflux regulators; inhibition, % at 9.4 µM; actives 0.32% (n = 310,000);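 active = every replicate shows inhibition above about 80%, whatever the replicate mean, limit read from the data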;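 also: 0% = DMSO neutral controls and 100% = 20 µM radicicol positive controls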
tim10-1 inh – growth inhibitors of tim10-1 mutant yeast, primary screen, luminescence, uHTS; S. cerevisiae tim10-1 ts strain growth, BacTiter-Glo, 24 h; inhibition, % at 20 µM; actives 2.2% (n = 330,000); AID 463190, 2010;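 active = inhibition of at least 40%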;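 also: mutant grown at 25 °C; 0% = DMSO wells with yeast and 100% = wells holding no yeast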
V-ATPase pH – regulators of yeast V-ATPase proton pumping, primary screen, pHLuorin cytosolic pH fluorescence; S. cerevisiae; response, % at 10 µM; actives 0.37% (n = 350,000); in the data active = response mostly above about 7.3%, no sharp cut-off; inactive = mostly below about 5.4%; also: actives read high
tim23-1 conf – tim23-1 mutant yeast growth inhibitors, confirmation, luminescence, single concentration; shares compounds with tim23-1 inh; S. cerevisiae tim23-1 growth, BacTiter-Glo luminescence, 24 h; inhibition, % at 20 µM; actives 83% (n = 4,400); AID 463218, 2010;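 active = inhibition above about 39% in either of two replicate wells at 20 µM, limit read from the data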;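 also: temperature-sensitive tim23-1 mutant grown at 25 °C; 0% = DMSO wells with yeast and 100% = medium wells without yeast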
Numbers without * were called inactive; nt = not tested or not shown. Hits are enriched below; roughly 3.7% of the tested compounds scored in any of these assays.

SMILES | TIM10 inh | tim23-1 inh | PfHsp90 yeast 2 | tim10-1 inh | V-ATPase pH | tim23-1 conf
O=[N+]([O-])c1cccc(/C=C/c2ccccn2)c1 | 13.2 | 13.2 | -10.3 | 16.4 | -0.9 | nt
CNC(=O)c1ccsc1NC(=O)c1ccccc1 | 10.8 | -20.6 | -1.8 | -14.9 | -1.9 | nt
CN(C)CCNc1oc(-c2ccccc2F)nc1C#N | 0.6 | -7.7 | 8.4 | -18.1 | 8.6 | nt
CN1/C(=C/C(=S)NC(=O)C2(C)CC2(Cl)Cl)C(C)(C)c2ccccc21 (stereo not given) | 27.2 | 37.1 | 27.1 | 0.8 | 2.1 | nt
COc1ccc(-c2cc3ccccc3[nH]2)cc1 | -3.1 | 7.6 | 0.7 | 7.0 | -0.6 | nt
O=C(O)CSc1nc2sc3c(c2c(=O)n1-c1ccccc1)CCC3 | -22.4 | -11.6 | -13.7 | 0.0 | 3.4 | nt
CCOc1ccc(Nc2ccc([N+](=O)[O-])c3nonc23)cc1 | 35.3 | 66.7* | -0.9 | 38.8 | -0.3 | 61.2*
CC(NC(=O)N1CCOCC1)c1ccccc1 (stereo not given) | -8.9 | 4.3 | -22.0 | 4.3 | 2.5 | nt
Cc1ccc(NC(=O)/C(C#N)=C(\N)C(Cl)(Cl)Cl)nc1 | 39.7 | 70.6* | -1.1 | 16.7 | -3.4 | 71.4*
C=Cc1cccc(NC(=O)c2ccc(NC(=O)c3ccco3)cc2)c1 | -9.9 | 51.2* | 5.7 | -19.0 | -0.9 | 37.5*
C#C[C@]1(O)CC[C@H]2[C@@H]3CCC4=Cc5oncc5C[C@]4(C)[C@H]3CC[C@@]21C | 7.3 | 50.1* | -7.5 | 39.8 | -2.1 | 49.5*
Cc1cc(C)n(-c2nc3ccccc3c(=O)n2OCc2ccc(Cl)cc2)n1 | 14.6 | 52.4* | nt | 29.5 | -0.6 | 50.7*
Cc1cc(C)cc(NC(=O)CCN2CCOCC2)c1 | -5.9 | -16.6 | 3.6 | -6.8 | -0.8 | nt
OC[C@@H]1CC[C@@H](Cc2ccc(-c3ccccc3)cc2)O1 | 19.7 | 52.6* | -4.1 | 29.7 | -2.2 | 32.5
CC(Cc1ccccc1)NC(=O)c1cc2ccccc2o1 (stereo not given) | 23.0 | 50.9* | -9.2 | -23.6 | -2.2 | 53.1*
CCOc1ccc(NC(=S)Nc2ccc(OCC)cc2)cc1 | 36.1 | -1.6 | 9.0 | 21.1 | 3.6 | nt
NC(=S)Nc1cc(Cl)cc(Cl)c1 | 6.4 | 1.2 | nt | 8.7 | 0.4 | nt
CCCC(=O)n1nc(-c2ccco2)nc1SCc1ccccc1 | 36.2 | 54.3* | -6.9 | 34.8 | 1.7 | 51.8*
CC(Nc1cccc(C(=O)NC2CC2)c1)c1nnc(-c2ccccc2)o1 (stereo not given) | 0.6 | 13.6 | -21.8 | 11.4 | 5.9 | nt
O=C(OCc1nnc(-c2ccccc2)o1)c1ccc(Br)o1 | -6.0 | 16.1 | -9.8 | 15.8 | -0.5 | nt
Cn1ncc(SCc2ccccc2)c(Cl)c1=O | -2.7 | -21.7 | -27.1 | -8.4 | 7.2 | nt
Clc1ccc2c(c1)C(C1=NCCN1)c1ccccc1CS2 (stereo not given) | 5.9 | 1.6 | -1.9 | -15.4 | -0.3 | nt
Cc1csc(SCC(=O)NC(C)c2ccc(F)cc2)n1 (stereo not given) | -7.8 | -0.8 | 13.2 | 4.8 | -0.6 | nt
Cc1ccc(Cn2c(SCC(=O)N3CC(=O)Nc4ccccc43)nc3ccccc3c2=O)cc1 | 27.1 | 23.7 | 5.8 | 26.6 | -1.6 | nt
CCC(=O)N1CCN(c2cc(N3CCCC3)c(F)cc2[N+](=O)[O-])CC1 | 12.4 | 15.4 | 9.8 | 6.9 | -1.3 | nt
SMILES | TIM10 inh | tim23-1 inh | PfHsp90 yeast 2 | tim10-1 inh | V-ATPase pH | tim23-1 conf
O=C(NC(=S)NC1CCCCC1)c1ccccc1 | 28.6 | 62.4* | -22.4 | 33.3 | -4.2 | 55.5*
CC[C@H](C)[C@H]1CNC(=S)N1CC1CCN(CCCC2CCCC2)CC1 | nt | nt | 6.1 | nt | -2.2 | nt
CN(C(=O)COC(=O)c1ccc(Cl)nc1)C1CCS(=O)(=O)C1 (stereo not given) | 12.7 | -3.8 | 39.3 | 2.7 | -3.2 | nt
O=C1NC(=S)SC1=C1CCCCCC1 | 3.0 | 50.3* | -20.1 | 23.6 | -2.8 | 69.3*
COc1ccccc1CNC(=O)CCCNC(=O)c1ccc(Cl)cc1 | -13.4 | -2.5 | 17.2 | 2.0 | -20.3 | nt
Cc1nc([N+](=O)[O-])c(N2CCN(Cc3ccccc3)CC2)n1Cc1ccccc1 | 4.3 | 3.1 | -3.7 | 25.6 | 0.7 | nt
CN(CC(=O)Nc1cccc(F)c1)C(=O)c1ccc(NC2CC2)c([N+](=O)[O-])c1 | 11.7 | 15.3 | 6.7 | 15.1 | -2.1 | nt
COc1ccccc1NC(=O)c1nc(S(=O)(=O)Cc2ccccc2)ncc1Cl | 36.2 | 52.9* | 20.9 | 28.0 | -5.1 | 48.0*
CCOC(=O)c1sc2nc(C)cc(C)c2c1N | 12.5 | 6.4 | nt | 22.0 | -3.5 | nt
COc1ccc(OC)c(C(=O)c2coc3cc(Br)c(O)c(Br)c23)c1 | 12.2 | 57.8* | -15.0 | 36.9 | -0.1 | 45.5*
CCC(=O)Nc1nc2ccc3sc(C)nc3c2s1 | 25.5 | 32.5 | 6.1 | 28.4 | -0.4 | nt
O=C(CCCN1C(=O)/C(=C/c2cccc(Br)c2)SC1=S)N1CCOCC1 | 34.7 | 53.5* | 16.0 | 37.1 | 2.6 | 36.5
CC(=O)Nc1ccc(C2=CC(=O)CC(C)(C)C2)cc1 | 2.1 | 11.8 | -16.8 | 3.6 | -1.6 | nt
CCc1c(C)nc(Nc2nc(C)c3ccc(OC)cc3n2)[nH]c1=O | 30.9 | 42.2 | 5.5 | 30.8 | 0.0 | nt
CCOC(=O)CSC1=C(C#N)C(c2ccc(C)s2)CC(=O)N1 (stereo not given) | 22.2 | 57.8* | 17.9 | -2.5 | 2.0 | 46.1*
CC(=Nc1cccc(O)c1)c1sc2ccccc2c1O | 17.6 | 63.3* | 9.8 | 36.6 | -1.9 | 62.5*
O=C(Nc1cc(-c2ccccc2)[nH]n1)c1ccccc1 | 32.4 | 52.0* | 7.3 | -46.9 | 3.0 | 56.2*
Oc1c(C(c2ccccn2)N2CCCCC2)cc(Cl)c2cccnc12 (stereo not given) | -16.7 | 52.9* | 4.7 | 19.9 | 8.8 | 64.0*
Cc1ccccc1Nc1nc2ccccc2s1 | 21.7 | 50.2* | 24.7 | 31.6 | 4.6 | 35.2
CCC(C)C(=O)Nc1ccc(OC)cc1OC (stereo not given) | -15.7 | -4.4 | -1.6 | 15.4 | -4.0 | nt
O=S1(=O)[C@H]2C[C@@H]3C=C[C@@]2(CN1Cc1ccc(F)cc1)O3 | -2.1 | -4.8 | -1.1 | -12.4 | -3.5 | nt
CCCNS(=O)(=O)c1ccc(Oc2ncc(C(F)(F)F)cc2Cl)cc1 | 24.4 | 32.9 | nt | 33.6 | 3.6 | nt
CC1CCC(NC(=O)c2cc(C3CC3)nn2-c2ccccc2)CC1 (stereo not given) | 14.0 | 50.5* | 11.0 | 37.9 | -0.7 | 45.5*
